# Reference: PMC9911399, “Two distinct binding modes provide the RNA-binding protein RbFox with extraordinary sequence specificity”
# Positions count from the first letter of the chain named. The full ranking holds about 16,000 sequences; the median of “ka relative to ugcaugu” is about 0.096, and the highest 2% start at about 0.35. For the sample, the highest values were picked, then their nearest neighbours and some sequences at random.
# B1: UAUACUA (DNA:RNA)
# RNA: GGGAGACCGGAAUUCAGAUUGUCCUAUACUAUUAAAUCCCGUCGUAGCCACCA
# DNA 1: CAATCTGAATTCCGGTCTCCC
# DNA 2: TGGTGGCTACGACGGGATT
# B2: CUUGGCU (DNA:RNA)
# RNA: B1 RNA with U25C, A26U, A28G, C29G, U30C, A31U
# DNA 1: CAATCTGAATTCCGGTCTCCC
# DNA 2: TGGTGGCTACGACGGGATT
# B3: AAGCCAC (DNA:RNA)
# RNA: B1 RNA with U25A, U27G, A28C, U30A, A31C
# DNA 1: CAATCTGAATTCCGGTCTCCC
# DNA 2: TGGTGGCTACGACGGGATT
# B4: CUGCCGC (DNA:RNA)
# RNA: B1 RNA with U25C, A26U, U27G, A28C, U30G, A31C
# DNA 1: CAATCTGAATTCCGGTCTCCC
# DNA 2: TGGTGGCTACGACGGGATT
# B5: UACUCGG (DNA:RNA)
# RNA: B1 RNA with U27C, A28U, U30G, A31G
# DNA 1: CAATCTGAATTCCGGTCTCCC
# DNA 2: TGGTGGCTACGACGGGATT
# B6: CAGGGUU (DNA:RNA)
# RNA: B1 RNA with U25C, U27G, A28G, C29G, A31U
# DNA 1: CAATCTGAATTCCGGTCTCCC
# DNA 2: TGGTGGCTACGACGGGATT
# B7: CCUACAU (DNA:RNA)
# RNA: B1 RNA with U25C, A26C, U30A, A31U
# DNA 1: CAATCTGAATTCCGGTCTCCC
# DNA 2: TGGTGGCTACGACGGGATT
# B8: UGUCUCG (DNA:RNA)
# RNA: B1 RNA with A26G, A28C, C29U, U30C, A31G
# DNA 1: CAATCTGAATTCCGGTCTCCC
# DNA 2: TGGTGGCTACGACGGGATT
# B9: UGAAGGC (DNA:RNA)
# RNA: B1 RNA with A26G, U27A, C29G, U30G, A31C
# DNA 1: CAATCTGAATTCCGGTCTCCC
# DNA 2: TGGTGGCTACGACGGGATT
# B10: AUUUCAU (DNA:RNA)
# RNA: B1 RNA with U25A, A26U, A28U, U30A, A31U
# DNA 1: CAATCTGAATTCCGGTCTCCC
# DNA 2: TGGTGGCTACGACGGGATT
# B11: CACACCG (DNA:RNA)
# RNA: B1 RNA with U25C, U27C, U30C, A31G
# DNA 1: CAATCTGAATTCCGGTCTCCC
# DNA 2: TGGTGGCTACGACGGGATT
# B12: UGGGUAU (DNA:RNA)
# RNA: B1 RNA with A26G, U27G, A28G, C29U, U30A, A31U
# DNA 1: CAATCTGAATTCCGGTCTCCC
# DNA 2: TGGTGGCTACGACGGGATT
# B13: GUUCCGU (DNA:RNA)
# RNA: B1 RNA with U25G, A26U, A28C, U30G, A31U
# DNA 1: CAATCTGAATTCCGGTCTCCC
# DNA 2: TGGTGGCTACGACGGGATT
# B14: AUAUCCC (DNA:RNA)
# RNA: B1 RNA with U25A, A26U, U27A, A28U, U30C, A31C
# DNA 1: CAATCTGAATTCCGGTCTCCC
# DNA 2: TGGTGGCTACGACGGGATT
# B15: UGAUACC (DNA:RNA)
# RNA: B1 RNA with A26G, U27A, A28U, C29A, U30C, A31C
# DNA 1: CAATCTGAATTCCGGTCTCCC
# DNA 2: TGGTGGCTACGACGGGATT
# B16: CCUAGCC (DNA:RNA)
# RNA: B1 RNA with U25C, A26C, C29G, U30C, A31C
# DNA 1: CAATCTGAATTCCGGTCTCCC
# DNA 2: TGGTGGCTACGACGGGATT
# B17: GGAAGUC (DNA:RNA)
# RNA: B1 RNA with U25G, A26G, U27A, C29G, A31C
# DNA 1: CAATCTGAATTCCGGTCTCCC
# DNA 2: TGGTGGCTACGACGGGATT
# B18: UUGUCCG (DNA:RNA)
# RNA: B1 RNA with A26U, U27G, A28U, U30C, A31G
# DNA 1: CAATCTGAATTCCGGTCTCCC
# DNA 2: TGGTGGCTACGACGGGATT
# B19: UGGUACG (DNA:RNA)
# RNA: B1 RNA with A26G, U27G, A28U, C29A, U30C, A31G
# DNA 1: CAATCTGAATTCCGGTCTCCC
# DNA 2: TGGTGGCTACGACGGGATT
# B20: UGGUACC (DNA:RNA)
# RNA: B1 RNA with A26G, U27G, A28U, C29A, U30C, A31C
# DNA 1: CAATCTGAATTCCGGTCTCCC
# DNA 2: TGGTGGCTACGACGGGATT
# B21: GUCCUUG (DNA:RNA)
# RNA: B1 RNA with U25G, A26U, U27C, A28C, C29U, A31G
# DNA 1: CAATCTGAATTCCGGTCTCCC
# DNA 2: TGGTGGCTACGACGGGATT
# B22: CGGUACG (DNA:RNA)
# RNA: GGGAGACCGGAAUUCAGAUUGUCCCGGUACGUUAAAUCCCGUCGUAGCCACCA
# DNA 1: CAATCTGAATTCCGGTCTCCC
# DNA 2: TGGTGGCTACGACGGGATT
# B23: UUGUUCG (DNA:RNA)
# RNA: B22 RNA with C25U, G26U, A29U
# DNA 1: CAATCTGAATTCCGGTCTCCC
# DNA 2: TGGTGGCTACGACGGGATT
# B24: GUAACCG (DNA:RNA)
# RNA: B22 RNA with C25G, G26U, G27A, U28A, A29C
# DNA 1: CAATCTGAATTCCGGTCTCCC
# DNA 2: TGGTGGCTACGACGGGATT
# B25: UGAUCUC (DNA:RNA)
# RNA: B1 RNA with A26G, U27A, A28U, A31C
# DNA 1: CAATCTGAATTCCGGTCTCCC
# DNA 2: TGGTGGCTACGACGGGATT
# B26: UGCUGAG (DNA:RNA)
# RNA: B22 RNA with C25U, G27C, A29G, C30A
# DNA 1: CAATCTGAATTCCGGTCTCCC
# DNA 2: TGGTGGCTACGACGGGATT
# B27: CGUCGUU (DNA:RNA)
# RNA: B22 RNA with G27U, U28C, A29G, C30U, G31U
# DNA 1: CAATCTGAATTCCGGTCTCCC
# DNA 2: TGGTGGCTACGACGGGATT
# B28: CGAAAUG (DNA:RNA)
# RNA: B22 RNA with G27A, U28A, C30U
# DNA 1: CAATCTGAATTCCGGTCTCCC
# DNA 2: TGGTGGCTACGACGGGATT
# B29: CCGAAUG (DNA:RNA)
# RNA: B22 RNA with G26C, U28A, C30U
# DNA 1: CAATCTGAATTCCGGTCTCCC
# DNA 2: TGGTGGCTACGACGGGATT
# B30: GAAUGUU (DNA:RNA)
# RNA: B1 RNA with U25G, U27A, A28U, C29G, A31U
# DNA 1: CAATCTGAATTCCGGTCTCCC
# DNA 2: TGGTGGCTACGACGGGATT
# B31: CGAUUGU (DNA:RNA)
# RNA: B22 RNA with G27A, A29U, C30G, G31U
# DNA 1: CAATCTGAATTCCGGTCTCCC
# DNA 2: TGGTGGCTACGACGGGATT
# B32: GUAAUGU (DNA:RNA)
# RNA: B1 RNA with U25G, A26U, U27A, C29U, U30G, A31U
# DNA 1: CAATCTGAATTCCGGTCTCCC
# DNA 2: TGGTGGCTACGACGGGATT
# B33: GGAAUGU (DNA:RNA)
# RNA: B22 RNA with C25G, G27A, U28A, A29U, C30G, G31U
# DNA 1: CAATCTGAATTCCGGTCTCCC
# DNA 2: TGGTGGCTACGACGGGATT
# B34: CGAAUGU (DNA:RNA)
# RNA: B22 RNA with G27A, U28A, A29U, C30G, G31U
# DNA 1: CAATCTGAATTCCGGTCTCCC
# DNA 2: TGGTGGCTACGACGGGATT
# B35: GAUGUUU (DNA:RNA)
# RNA: B1 RNA with U25G, A28G, C29U, A31U
# DNA 1: CAATCTGAATTCCGGTCTCCC
# DNA 2: TGGTGGCTACGACGGGATT
# B36: GAAAUGU (DNA:RNA)
# RNA: B1 RNA with U25G, U27A, C29U, U30G, A31U
# DNA 1: CAATCTGAATTCCGGTCTCCC
# DNA 2: TGGTGGCTACGACGGGATT
# B37: CGAAUUG (DNA:RNA)
# RNA: B22 RNA with G27A, U28A, A29U, C30U
# DNA 1: CAATCTGAATTCCGGTCTCCC
# DNA 2: TGGTGGCTACGACGGGATT
# B38: CCCCGAA (DNA:RNA)
# RNA: B22 RNA with G26C, G27C, U28C, A29G, C30A, G31A
# DNA 1: CAATCTGAATTCCGGTCTCCC
# DNA 2: TGGTGGCTACGACGGGATT
# Biological target: T1, RBFOX1 RRM RbFoxmut (Fox-RRM*) (Homo sapiens, UniProt Q9NWB1 109-208, R118D;E147R;N151S;E152T)
# T1 sequence: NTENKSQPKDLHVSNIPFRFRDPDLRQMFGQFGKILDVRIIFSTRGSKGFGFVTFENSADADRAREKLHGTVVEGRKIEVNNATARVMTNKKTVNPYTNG
# Test: EMSA; HiTS-Eq, 1 nM pool, 10 min; buffer printed only for the single-RNA assays: 10 mM Tris pH 7.5, 150 mM NaCl, 3.4 mM EDTA, 0.001% NP-40, 30 C
# Conditions: tags: His6 N-terminal (pET28a); label: 5' 32P
# Procedure, shortened: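 Purified RbFox RRM, wild type or mutant, was incubated for 10 min in 50 µL with 1 nM of a 5′-radiolabelled RNA pool carrying 7 randomized nucleotides, whose flanks were annealed to DNA oligonucleotides, over a series of increasing protein concentrations. Unbound RNA was resolved on 8% native PAGE, cut out, reverse-transcribed, barcoded by PCR and sequenced on an Illumina HiSeq 2500. Relative association constants were derived from changes in read counts for each RNA species versus the control reaction and normalised to the cognate motif.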
row,Binder,binding signal
1,B1,0.0619 KA relative to UGCAUGU
2,B2,0.102 KA relative to UGCAUGU
3,B3,0.0884 KA relative to UGCAUGU
4,B4,0.116 KA relative to UGCAUGU
5,B5,0.0779 KA relative to UGCAUGU
6,B6,0.106 KA relative to UGCAUGU
7,B7,0.0881 KA relative to UGCAUGU
8,B8,0.32 KA relative to UGCAUGU
9,B9,0.0677 KA relative to UGCAUGU
10,B10,0.12 KA relative to UGCAUGU
11,B11,0.12 KA relative to UGCAUGU
12,B12,0.172 KA relative to UGCAUGU
13,B13,0.127 KA relative to UGCAUGU
14,B14,0.0954 KA relative to UGCAUGU
15,B15,0.103 KA relative to UGCAUGU
16,B16,0.149 KA relative to UGCAUGU
17,B17,0.111 KA relative to UGCAUGU
18,B18,0.188 KA relative to UGCAUGU
19,B19,0.367 KA relative to UGCAUGU

row,Binder,binding signal
1,B20,0.133 KA relative to UGCAUGU
2,B21,0.116 KA relative to UGCAUGU
3,B22,0.24 KA relative to UGCAUGU
4,B23,0.463 KA relative to UGCAUGU
5,B24,0.114 KA relative to UGCAUGU
6,B25,0.0775 KA relative to UGCAUGU
7,B26,0.102 KA relative to UGCAUGU
8,B27,0.108 KA relative to UGCAUGU
9,B28,0.101 KA relative to UGCAUGU
10,B29,1.39 KA relative to UGCAUGU
11,B30,0.884 KA relative to UGCAUGU
12,B31,0.206 KA relative to UGCAUGU
13,B32,0.154 KA relative to UGCAUGU
14,B33,0.959 KA relative to UGCAUGU
15,B34,1.07 KA relative to UGCAUGU
16,B35,0.125 KA relative to UGCAUGU
17,B36,0.0843 KA relative to UGCAUGU
18,B37,0.141 KA relative to UGCAUGU
19,B38,0.136 KA relative to UGCAUGU
